Molecules are shown by their SMILES. Unmarked numbers belong to inactive results. The source made the active and inactive calls. Cut-off read from the data, not from the text of the source, unless noted: active = inhibition above about 25%; inactive = the rest.

As a reminder, the inhibition is the relative decrease from the control value, in per cent.

Experiment [1] has as its target Nuclear receptor coactivator 1 (Homo sapiens) (UniProt Q15788). The experiment can be described thus: NCOA1 GAL4-fusion reporter inhibition – cell-based, luminescence, quadruplicate, confirmation (AID 588820;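 active = mean inhibition above 46.68%, the untreated control wells mean plus 3 SD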;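 note: 0% = DMSO wells and 100% = gossypol 36 µM treated wells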). To be noted: HEK293 GAL4-SRC1 luciferase reporter, at 3.6 µM, active compounds read high. A general note: In a reporter assay the amount or activity of a reporter protein is the signal.

Experiment [2] in a line: repression of VP16-driven luciferase reporter – cell-based, luminescence, high throughput, counter-screen for SRC1 inhibitor project (AID 588824). To be noted: cell-based VP16 transactivation luciferase luminescence; at 3.6 µM; active compounds read high.

Chain of Nuclear receptor coactivator 1 (Homo sapiens) (Q15788 whole entry, looked up, the tested form may be a part): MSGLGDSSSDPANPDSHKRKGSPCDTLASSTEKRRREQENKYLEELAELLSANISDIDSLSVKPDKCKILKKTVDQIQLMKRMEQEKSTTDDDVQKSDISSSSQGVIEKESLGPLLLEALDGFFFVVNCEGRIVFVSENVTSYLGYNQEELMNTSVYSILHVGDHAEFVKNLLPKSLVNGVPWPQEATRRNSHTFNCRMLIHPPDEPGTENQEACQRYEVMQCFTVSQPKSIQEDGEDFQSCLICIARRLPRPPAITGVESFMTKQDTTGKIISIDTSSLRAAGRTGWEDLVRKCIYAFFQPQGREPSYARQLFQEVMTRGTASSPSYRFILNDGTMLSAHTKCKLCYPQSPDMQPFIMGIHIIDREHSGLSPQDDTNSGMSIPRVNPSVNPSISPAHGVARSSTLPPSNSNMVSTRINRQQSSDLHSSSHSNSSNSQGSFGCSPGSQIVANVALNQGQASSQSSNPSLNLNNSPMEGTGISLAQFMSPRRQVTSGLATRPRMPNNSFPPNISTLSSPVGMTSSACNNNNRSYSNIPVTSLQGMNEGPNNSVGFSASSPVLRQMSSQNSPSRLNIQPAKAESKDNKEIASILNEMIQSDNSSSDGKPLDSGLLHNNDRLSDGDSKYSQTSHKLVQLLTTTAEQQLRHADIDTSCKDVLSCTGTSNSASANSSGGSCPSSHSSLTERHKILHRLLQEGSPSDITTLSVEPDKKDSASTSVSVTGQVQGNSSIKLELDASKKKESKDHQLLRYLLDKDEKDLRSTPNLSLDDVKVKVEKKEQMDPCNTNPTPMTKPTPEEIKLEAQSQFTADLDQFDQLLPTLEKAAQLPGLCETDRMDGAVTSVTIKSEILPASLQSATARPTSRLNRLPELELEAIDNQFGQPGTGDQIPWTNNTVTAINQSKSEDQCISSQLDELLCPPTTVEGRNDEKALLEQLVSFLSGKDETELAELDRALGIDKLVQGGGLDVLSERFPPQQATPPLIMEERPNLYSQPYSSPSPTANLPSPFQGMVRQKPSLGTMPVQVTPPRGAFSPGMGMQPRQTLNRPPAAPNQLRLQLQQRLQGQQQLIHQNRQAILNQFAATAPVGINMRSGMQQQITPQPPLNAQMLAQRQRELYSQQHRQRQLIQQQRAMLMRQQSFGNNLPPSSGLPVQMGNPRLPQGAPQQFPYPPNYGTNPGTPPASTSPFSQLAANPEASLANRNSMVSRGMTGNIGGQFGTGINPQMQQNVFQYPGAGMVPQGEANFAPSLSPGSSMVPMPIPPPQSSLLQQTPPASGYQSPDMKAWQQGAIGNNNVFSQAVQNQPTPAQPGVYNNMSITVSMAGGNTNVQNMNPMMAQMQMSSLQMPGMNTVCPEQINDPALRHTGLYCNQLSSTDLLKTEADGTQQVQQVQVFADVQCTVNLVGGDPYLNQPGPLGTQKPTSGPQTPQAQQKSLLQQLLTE

Consider `Cc1ccc(S(=O)(=O)N2CCN(C(=O)c3ccc(S(=O)(=O)N4CCCC4)cc3)CC2)cc1`, for which the inhibition in experiment [1] is 1.07%; in experiment [2], 9%.

On to `CC(C(=O)Nc1ccon1)N1C(=O)c2ccccc2S1(=O)=O` (stereo unspecified), for which the inhibition was -3.82% in experiment [1] and 11.8% in experiment [2].

Consider `O=C(c1ccc(Cl)c(Cl)c1)N1CCN(c2ccccn2)CC1`, for which the inhibition in experiment [1] was -12.5%; in experiment [2], 7.01%.

As for `COCCn1c(SCC(=O)Nc2cccc(NC(C)=O)c2)nc2c([nH]c3ccccc32)c1=O`, the inhibition was -31.7% in experiment [1] and -16.2% in experiment [2].

On to `N#CC(C#N)=NNc1ccc2cn[nH]c2c1`, for which the inhibition is 14.6% in experiment [1] and 31.6% (active) in experiment [2].

For the compound `Cn1c(N)c(C(=O)CSc2nn(-c3ccccc3)c(=S)s2)c(=O)n(C)c1=O`, the inhibition in experiment [1] was 8.31%; in experiment [2] it was 17.7%.

`COc1ccc(OC)c(C2=NS(=O)(=O)N(C)C(C(=O)Nc3ccc(F)cc3F)=C2)c1`: the inhibition in experiment [1] is -0.3%; in experiment [2] it was 4.07%.

Turning to `CC(Oc1ccccc1)C(=O)N1CCC2(CC1)CC(=O)c1ccccc1O2` (stereo unspecified), the inhibition was 5.89% in experiment [1] and 3.37% in experiment [2].

`CCN1/C(=C2\C(=O)N(C)C(=S)N2c2ccccc2)C=Cc2ccccc21`: the figures for the inhibition in experiment [1] and in experiment [2] were -4.3% and 2.2%, respectively.

Regarding `CCC(Cc1ccccc1)NC(=O)CCNS(=O)(=O)c1cc(Br)cnc1N` (stereo unspecified), the values for the inhibition in experiment [1] and in experiment [2] were 0.75% and 5.04%, respectively.

Regarding `COc1cccc(CNc2nc3cc(-c4ccsc4)sc3c(=O)n2C)c1OC`, the results for the inhibition in experiment [1] and in experiment [2] were -0.05% and 25.6% (active), respectively.

`CC(=O)Nc1ccc(NC(=O)C2Cc3c(-c4ccco4)ccnc3O2)cc1` (stereo unspecified): the inhibition in experiment [1] is 3.04%; in experiment [2], 8.12%.

Regarding `COc1cc(C(=O)NC(=S)NNC(=O)c2cnccn2)cc(OC)c1OC`, the values for the inhibition in experiment [1] and in experiment [2] were 19.6% and -5.2%, respectively.

Consider `COC(=O)C(C)Sc1nc(NCc2ccccc2)nc(N(C)C)n1` (stereo unspecified), for which the values for the inhibition in experiment [1] and in experiment [2] were -11.2% and -11.6%, respectively.

For `CC1(C(=O)NS(=O)(=O)Cc2cccc(Cl)c2)CCN1C(=O)Cc1ccc(-c2ccccc2)cc1` (stereo unspecified), the inhibition in experiment [1] is -5.52%; in experiment [2], -14.3%.

Take `CCOC(=O)CSc1cc(-c2ccccc2)nc2ncnn12`: the inhibition in experiment [1] was 17.9%; in experiment [2], 4.7%.

`C=C1CCC[C@]2(C)C[C@H]3OC(=O)C(CN4CC(C)OC(C)C4)[C@H]3C[C@@H]12` (stereo partly specified): the inhibition in experiment [1] is -0.94%; in experiment [2] it was 2.96%.

As to `CCOC(=O)c1[nH]c(C)c(C(=O)OCc2ccc(C)cc2)c1C`, the figures for the inhibition in experiment [1] and in experiment [2] were 4.43% and 5.19%, respectively.

Turning to `Cc1ccc2cc3cc(C(=O)NCc4ccco4)oc3nc2c1`, the inhibition in experiment [1] is -10%; in experiment [2], 36% (active).

Consider `O=C(Nc1ccc2c(c1)OCCO2)C(c1cc2ccccc2o1)N1CCN(C/C=C/c2ccccc2)CC1` (stereo unspecified), for which the results for the inhibition in experiment [1] and in experiment [2] were -6.79% and -12.4%, respectively.

For `O=C(NCc1ccncc1)C1CCCN(S(=O)(=O)c2ccc(Br)cc2)C1` (stereo unspecified), the inhibition in experiment [1] was -1.35%; in experiment [2], 14.6%.

Take `Brc1ccc2ncnc(NCc3ccco3)c2c1`: the inhibition in experiment [1] is 32.1%; in experiment [2], 31.2% (active).

In the case of `O=C(CSc1nc(-c2cccs2)cc(C(F)(F)F)n1)Nc1cc(OCC(F)(F)C(F)F)cc([N+](=O)[O-])c1`, the results for the inhibition in experiment [1] and in experiment [2] were 17.1% and -0.51%, respectively.

With `COc1cccc(NC(=O)CN(C)CC(=O)Nc2ccc(C)c([N+](=O)[O-])c2)c1`, the inhibition in experiment [1] was 28%; in experiment [2], 27.2% (active).

In the case of `COc1ccc(CNC(=O)c2cc3c(C)nc4ccccc4c3o2)c(OC)c1`, the inhibition is -5.62% in experiment [1] and 22.3% in experiment [2].

Turning to `CCOC(=O)c1ccc(NC(=O)c2ccc(CN3CCc4ccccc4C3)cc2)cc1`, the inhibition is -48.8% in experiment [1] and 30.4% (active) in experiment [2].

Take `COc1ccccc1NC(=O)Cn1c(C)cc(=O)c2cccc(OC)c21`: the inhibition in experiment [1] is -24.2%; in experiment [2] it was 4.63%.

As for `Cc1nn(CC(=O)N2CCN(c3cccc(C(F)(F)F)c3)CC2)c(=O)c2cccn12`, the inhibition was 23.4% in experiment [1] and 8.52% in experiment [2].

On to `COc1ccccc1CNC(=O)C(=O)NCCC1CCCCN1S(=O)(=O)c1ccc(C)cc1` (stereo unspecified), for which the results for the inhibition in experiment [1] and in experiment [2] were 26.4% and 7.29%, respectively.

With `COc1ccc(-c2cc(N3C(=O)Nc4ccccc4N3O)n[nH]2)c(OC)c1`, the results for the inhibition in experiment [1] and in experiment [2] were 25.8% and 20.1%, respectively.

`COc1ccccc1-c1cccc(-c2nc(C(=O)N3CCCCC3)cc3c2[C@H](CCO)N(S(=O)C(C)(C)C)C3)c1` (stereo partly specified): the inhibition in experiment [1] is -56.9%; in experiment [2], -21.5%.

Take `COc1ccc(-c2nc(-c3ccc(NC(=O)c4ccncc4)cc3)no2)cc1OC`: the inhibition in experiment [1] was -3.19%; in experiment [2], 41.4% (active).

`O=C(NC(=S)Nc1cccc(Cl)c1N1CCCCC1)c1ccco1`: the values for the inhibition in experiment [1] and in experiment [2] were -11.6% and 7.26%, respectively.

For `COc1ccc2nc(N3CCN(C(=O)c4ccc5ncsc5c4)CC3)sc2c1`, the inhibition in experiment [1] was -5.74%; in experiment [2], -0.4%.

With `CCC(C)C(=O)Nc1nc(C)c(-c2csc(Nc3cc(Cl)ccc3OC)n2)s1` (stereo unspecified), the inhibition in experiment [1] is -14.5%; in experiment [2], -1.24%.

For the compound `CCN(CC(=O)Nc1ccc(NC(C)=O)cc1)C(=O)Cc1ccc(S(=O)(=O)N2CCOCC2)s1`, the inhibition in experiment [1] is 6.3%; in experiment [2] it was 8.19%.

As to `NC(=O)c1nsc(C(=O)N(c2ccccc2F)C(C(=O)NCc2ccc(F)cc2)c2ccc(O)cc2)c1N` (stereo unspecified), the inhibition in experiment [1] is -23.1%; in experiment [2], -2.03%.

Take `O=C(NCCS(=O)(=O)N1CCN(c2cccc(Cl)c2)CC1)C1CC1`: the inhibition in experiment [1] was -3.41%; in experiment [2], 18.9%.

As for `S=C1SCN(Cc2ccccn2)CN1Cc1ccco1`, the inhibition was -2.15% in experiment [1] and -1.66% in experiment [2].

Turning to `COc1cc(/C=C/C(=O)Nc2ccc3nc4n(c(=O)c3c2)CCCC4)cc(OC)c1OC`, the inhibition in experiment [1] was -22.6%; in experiment [2] it was -26.8%.

In the case of `O=C(O)CNC(=O)c1cccc(C(F)(F)F)c1`, the inhibition in experiment [1] was -9.63%; in experiment [2], -6.05%.

Regarding `CCCCCCCC[n+]1c(C)n(-c2ccccc2)c2ccc(NC(C)=O)cc21`, the inhibition in experiment [1] is 15.6%; in experiment [2], 19.2%.

Turning to `COc1ccc(CN(C(=O)CSc2nnc(-c3c[nH]c4ccccc34)o2)c2ccc(F)cc2)cc1OC`, the inhibition in experiment [1] is -67.5%; in experiment [2] it was -22.2%.

For the compound `COc1ccccc1N1CCN(C(=O)C2CCN(S(=O)(=O)c3ccc4c(c3)CC(C)N4C(=O)C3CC3)CC2)CC1` (stereo unspecified), the inhibition was -15.8% in experiment [1] and 5.48% in experiment [2].

Regarding `COc1ccccc1C(c1nnnn1Cc1ccco1)N1CCN(c2cccc(C)c2C)CC1` (stereo unspecified), the inhibition is 10.7% in experiment [1] and 5.76% in experiment [2].

Turning to `O=C(CNC(=O)c1cccc(F)c1)N/N=C/c1cc(Br)ccc1OC(=O)/C=C/c1ccco1`, the results for the inhibition in experiment [1] and in experiment [2] were 3.9% and 6.51%, respectively.

With `COc1ccc(C2CC(c3ccc(Br)cc3)=NN2C(=O)CSC2=NCCS2)cc1` (stereo unspecified), the values for the inhibition in experiment [1] and in experiment [2] were 7.19% and 10.6%, respectively.

Regarding `Cc1ccccc1C(=O)Nc1cc(NC(=O)c2ccccc2C)cc(C(=O)O)c1`, the inhibition was -14.1% in experiment [1] and -11.4% in experiment [2].

These data come from PubChem BioAssay.
